# Rows were chosen to be rich in hits. Some 10% of all compounds tested hit in one or more screens of this group.
# HEK293 tox: HEK 293 cell cytotoxicity | HEK 293 viability, ATP luminescence (CellTiter-Glo), 48-72 h | Potency, µM (titrated, usually from 115 µM), for the others: top-dose activity change, negative = cytotoxicity, actives largely listed as inhibitors | hit rate 6.6% among 94,000; further: nearly all actives have a fitted effect of over 60% in size
#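 HEK 293 seeded at 250 cells/well receive compound via pintool. After 48 or 72 hr at 37 degree Celsius, 5% CO2 and 95% humidity, CellTiter-Glo is dispensed and luminescence read following 10 min at room temperature.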
# NIH3T3 tox: NIH 3T3 cell cytotoxicity. NIH 3T3 viability, CellTiter-Glo ATP luminescence, 48-72 h. Potency, µM (highest dose often 96.7 µM), inactives show top-dose activity change, negative = cytotoxicity, hits mostly inhibitors. hit rate 4.3% among 94,000; further: nearly all actives have a fitted effect of over 55% in size
#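 Mouse fibroblast NIH 3T3 cells, 400 per well, received compound via pintool and were incubated for 48 or 72 hr prior to CellTiter-Glo ATP luminescence measurement.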
# GPT2 inh: inhibitors of human GPT2 alanine aminotransferase; Q8TD30; Recombinant GPT2, coupled pyruvate oxidase/HRP Amplex Red fluorescence; Potency, µM (series often up to 57.7 µM), inactives show top-dose activity change, negative = inhibition, usual class: inhibitors; hit rate 0.25% among 100,000; further: nearly all actives have a fitted effect of over 60% in size
# Target sequence (Q8TD30 whole entry, looked up): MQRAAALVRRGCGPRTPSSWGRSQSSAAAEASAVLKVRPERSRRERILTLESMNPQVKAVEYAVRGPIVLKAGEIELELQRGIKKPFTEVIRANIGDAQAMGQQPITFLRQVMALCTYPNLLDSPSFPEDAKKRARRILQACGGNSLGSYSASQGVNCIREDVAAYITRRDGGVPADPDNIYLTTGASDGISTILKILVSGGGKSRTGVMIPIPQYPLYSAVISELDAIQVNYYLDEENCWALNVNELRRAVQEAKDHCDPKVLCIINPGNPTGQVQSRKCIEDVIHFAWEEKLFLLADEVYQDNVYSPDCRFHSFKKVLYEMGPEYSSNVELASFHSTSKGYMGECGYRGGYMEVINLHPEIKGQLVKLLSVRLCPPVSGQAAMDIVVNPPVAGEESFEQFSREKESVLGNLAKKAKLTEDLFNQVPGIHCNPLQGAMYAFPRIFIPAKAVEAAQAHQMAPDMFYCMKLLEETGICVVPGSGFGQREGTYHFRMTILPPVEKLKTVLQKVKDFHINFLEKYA
#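 Fluorescence read-out: pyruvate from GPT2 turnover coupled to pyruvate oxidase, HRP and Amplex Red (0.2mM ThPP, 0.2U/mL PO and HRP, 50uM Amplex final). Substrates 250uM a-KG, 2mM L-alanine; enzyme 10ng/uL; 30 min RT.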
# hNpr1 antagonist: human Npr1 receptor antagonism | HEK293 hNpr1 GloSensor cGMP, ANP-stimulated luminescence | Potency, µM (titrated, usually from 46.3 µM), for inactives: top-dose activity change, negative = inhibition, actives largely listed as inhibitors | hit rate 1.6% among 76,000 | P16066; calls by dose curve; further: nearly all actives have a fitted effect of over 60% in size
#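 Compound pre-incubated 30 min at room temperature on GloSensor-loaded HEK293 cells stably carrying hNpr1 and the pGS-40F cGMP biosensor. Stimulation uses hNppA at 0.1 nM final; luminescence is taken at baseline and 20 min post-agonist.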
# FLuc inh: blocks purified firefly luciferase enzyme activity; P08659; Potency, µM (series often up to 115 µM), hits mostly inhibitors; purified P. pyralis luciferase, luminescence, biochemical; hit rate 2.5% among 76,000; further: nearly all actives have a fitted effect of over 65% in size
#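 Luminescence read by CCD imaging after purified firefly luciferase (10nM final) was added to substrate buffer holding 10uM D-luciferin and 10uM ATP, pH 7.5, pre-dosed with compound.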
# Active calls of the source: *; i = inactive; ? = inconclusive; nt = not tested or not shown; [ ] = another dose, or the depositor's remark. Unless noted, the call rests on the fitted dose curve; in most records, active means well fitted curve in the direction sought with a large enough effect; inconclusive means small, poorly fitted or top-dose-only effect, or another doubt; inactive means no such curve, though single readings can be large; an effect the other way counts as inactive or inconclusive. On the % scale 0 is the no-effect control and ±100 the full control effect; potency means the concentration at half of the fitted maximal effect.
SMILES,HEK293 tox,NIH3T3 tox,GPT2 inh,hNpr1 antagonist,FLuc inh
COc1ccccc1CN1CCNc2cc(Nc3ccccc3)ncc2C1,35µM*,35µM*,i,-20%[70.6 µM],?
O=C(NC[C@H]1COCc2nc3cc(F)ccc3n21)c1ccc(Cl)cc1,71µM*,?,4%[88.5 µM],-10%[70.6 µM],i
CNC(=O)c1cc(C)nc2onc(C3CCN(C(=O)NC4CCCC4)CC3)c12,-15%,-25%,nt,nt,nt
O=C(Nc1ccccc1)Nc1ccc([C@H]2OCC(=O)N(Cc3ccncc3)[C@@H]2CO)cc1,-20%[172 µM],?,?,3%[70.6 µM],i
O=C(NC1CCCN(c2cc(-c3ccccc3)[nH]n2)C1)c1cccc(F)c1 (centres undefined),25µM*,?,?,0%,?
CC1(COc2ccccc2)COc2ccc(C(=O)NCc3ccccc3)cc2N1 (centres undefined),63µM*,50µM*,-1%[88.5 µM],-22%[70.6 µM],i
Cc1ccc(-c2ccccc2CN2CCN(C(=O)c3ccccc3C)CC2)cc1Cl,?,?,-6%,nt,nt
O=C(NCc1ccc2nonc2c1)[C@@]12CNC[C@@H]1CN(C1CCCC1)C2,-21%,-5%,i,-1%,i
COc1ccccc1-c1[nH]nc2ncc(C(=O)N3CCNC(=O)C3)nc12,-15%[172 µM],?,i,3%[70.6 µM],i
Cc1cccc(-c2cccc(CN3CCC(N[S+](C)(=O)[O-])CC3)c2)c1,?,?,-5%,nt,nt
Cc1noc(C)c1-c1cc2c(cc(C)n2CCN(C)C)c(-c2ccccc2)n1,?,22µM*,-3%[88.5 µM],0%[70.6 µM],i
CN1CCC2(C1)CN(CC1CC1)c1ccc(C(=O)NCc3cccs3)cc12 (centres undefined),100µM*,?,i,-11%[70.6 µM],i
COCCCn1c(C)cc(C(=O)N2CC(c3noc(COc4ccc(F)cc4)n3)C2)c1C,?,?,-9%,nt,nt
c1cc(-c2nnc3n2CCN(Cc2ccsc2)C3)ccn1,i,-12%,1%,nt,nt
OC[C@@H]1CN(Cc2ccoc2)C[C@H]1c1nc(-c2ccncc2)no1,?,-18%,1%,2%,?
Cc1ccc(NC(=O)C2CCN(C(=O)c3ncn4c3COC(c3ccc(F)cc3)C4)CC2)c(Cl)c1 (centres undefined),0%,0%,-22%,-24%,25µM*
COc1ncccc1-c1nccc2c(=O)cc(N3CCOCC3)oc12,?,50µM*,i,-4%[70.6 µM],i
O=C(c1ccncc1)N1CCC(n2cc(-c3nc(-c4ccccc4)no3)nn2)CC1,?,32µM*,-1%,-29%,?
N#Cc1ccc2nc([C@H]3CCN(Cc4ccccc4)C3)[nH]c2c1,50µM*,40µM*,3%[88.5 µM],2%[70.6 µM],?
CCOCC(=O)N1CCCN(S(C)(=O)=O)c2ccccc21,i,4%,-9%,4%,i
Cc1ccc(-c2cc(N3CCCN(C(=O)Cc4ccccc4Cl)CC3)n[nH]2)cc1C,?,40µM*,?,-3%,?
CCc1nc(-c2c3n(c(=O)n(CC(=O)c4ccc(Cl)cc4)c2=O)CCCC3)no1,-25%,-18%,3%,5%,?
COc1ccc(NC(=O)c2ccc3c(c2)C2(CCN(C)C2)CN3CC2CC2)cc1 (centres undefined),50µM*,25µM*,?,-5%[70.6 µM],i
COc1ccc(S(=O)(=O)N2CC(=O)N(CC3CC3)C3(CCCCC3)C2)cc1,?,35µM*,1%,nt,nt
O=C(c1ccc(C(F)(F)F)cc1)N1CCc2nc(-c3ccc(Cl)cc3)nc(-c3ccccc3)c2C1,20µM*,-18%,-9%,7%,i
SMILES,HEK293 tox,NIH3T3 tox,GPT2 inh,hNpr1 antagonist,FLuc inh
c1ccc(-c2cc3c(cn2)NCCN(CC2CC2)C3)cc1,-26%[230 µM],?,i,-8%[70.6 µM],?
COC[C@@H]1[C@H](C(=O)NCc2ccccc2OC)CCC(=O)N1C,i,2%,i,nt,nt
CN(Cc1ccccc1C(F)(F)F)C(=O)Nc1ccc(Cl)cc1,?,35µM*,-9%[88.5 µM],-19%[70.6 µM],i
C#CCNC(=O)C1CCCN(Cc2cccc(-c3cccs3)c2)C1 (centres undefined),?,?,i,nt,nt
CC(C)n1nc(-c2cc3cc(O)ccc3[nH]2)c2c(N)ncnc21,nt,nt,8.9µM*,nt,nt
O=c1cc(-c2ccncc2)oc2c(-c3cccc(O)c3)nccc12,?,22µM*,4%[88.5 µM],3%[70.6 µM],i
COCCN1Cc2ccc(NCc3ccccc3)nc2C(C)(C(=O)Nc2ccc(F)cc2)C1 (centres undefined),?,?,-24%,-16%,i
Cc1ccc(C2Cn3nnc(C(=O)N4CCC(C(=O)NC5CCC(C)CC5)CC4)c3CO2)cc1 (centres undefined),-15%,-22%,i,-4%,28µM*
Cc1cccc(-n2cc(CN3CCCC(C)(O)C3)c(-c3cccc(F)c3)n2)c1 (centres undefined),?,89µM*,-4%,6%,18µM*
Cc1ccc(S(=O)(=O)N2CCCC(Cn3c(C)nc4cccnc43)C2)cc1Cl (centres undefined),?,?,i,?,i
CCc1cc(=O)n(CC(=O)Nc2cccc(SC)c2)c(N2CCOCC2)n1,?,-18%,4%,-19%,i
Cc1nn(C)c(C)c1S(=O)(=O)N1CCCC(Cn2c(C3CC3)nc3cccnc32)C1 (centres undefined),1%,?,i,-1%,i
COc1ccc(C(=O)N2CCCN(C)c3ccccc32)c(C)c1,45µM*,?,i,-2%,i
O=C1CCn2nnc(CNc3ccc(OC(F)(F)F)cc3)c2CN1Cc1ccccc1,?,?,0%[88.5 µM],1%[70.6 µM],i
Cc1noc(C)c1-c1cc2cc(C(C)C)oc2c(NCCN(C)C)n1,71µM*,45µM*,-6%[88.5 µM],7%[70.6 µM],i
O=C(NCCc1ccc(Cl)cc1)c1nc(-c2cccnc2)c2ccccn12,32µM*,40µM*,-15%,-3%,i
CO[C@H]1C(=O)N(C(C)C)[C@H]1C1CCN(Cc2cccc(C#N)c2)CC1,-11%,-16%,i,-2%,i
c1ccc(-c2cn3c(n2)CO[C@@H](CNCC2CCCCC2)C3)cc1,100µM*,100µM*,-4%[88.5 µM],-2%[70.6 µM],i
Cc1ccc2c(C)c(C(=O)N3C[C@@H](CN4CCC(O)CC4)[C@@H](CO)C3)oc2c1,i,i,4%,3%,i
